In PubChem BioAssay:
“And” between values parts separate entries of the source, which are not always exact repeats. Equal entries are not always repeated. A structure can be active in one record and inactive in another. The source made the active and inactive calls. Unless noted, the rule behind the calls is not given here.

Columns and labels:
[1] = P. berghei load reduction in hepatocytes – cell-based, HepG2, luciferase luminescence, HepG2 viability, primary screen (AID 624349; in the data active = parasite load remaining mostly below about 12%, no sharp cut-off; inactive = mostly above about 10%;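 note: 100% = mean of DMSO negative control wells on the same plate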); conditions: P. berghei liver stage in HepG2, luciferase luminescence, concentration not given here; parasite load remaining: stronger effect = lower value; viability: measured here: HepG2 viability without parasites
[2] = liver-stage malaria parasite load reduction – cell-based, known kinase inhibitor set, luminescence, hepatoma host viability (AID 624392); conditions: Plasmodium liver stage in hepatoma cells, luciferase luminescence, concentration not given here; liver cell % of control: measured here: host liver cell viability; parasite % of control: stronger effect = lower value;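 note: infected cells incubated roughly two days before readout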
[3] = altered dexamethasone sensitivity, NF-kB reporter, cell-based, luciferase, IL-1B stimulus (AID 624486); conditions: IL-1B + dexamethasone, luminescence; percent of negative control (+Dex): actives lie on both sides, concentration not given here; z-score: measured here: IL-1B alone, no Dex;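 for percent of negative control (+Dex): 100% = mean signal of vehicle control wells on the plate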
[4] = C. elegans survival during P. aeruginosa infection – whole organism (AID 651566);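 note: tested at 14 µM; sign flipped so higher z means a lower ratio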; conditions: C. elegans killed by P. aeruginosa, survival ratio
[5] = pro-inflammatory signaling induction in mouse macrophages – cell-based, murine, luminescence (AID 652131); conditions: murine macrophage pro-inflammatory reporter, stronger effect = higher value
[6] = biological target: Cellular tumor antigen p53 (Homo sapiens) (UniProt P04637); assay: GFP-p53 level modulators in HPV16+ cells – imaging, known kinase inhibitor set, EGFP/DsRed ratio (AID 1053116); conditions: GFP-p53 stability, stronger effect = higher value; EGFP object count: measured here: GFP-p53 positive objects count;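 note: cells exposed to compounds for 24 h at 37 °C before reading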
Chain of Cellular tumor antigen p53 (Homo sapiens) (P04637 whole entry, looked up): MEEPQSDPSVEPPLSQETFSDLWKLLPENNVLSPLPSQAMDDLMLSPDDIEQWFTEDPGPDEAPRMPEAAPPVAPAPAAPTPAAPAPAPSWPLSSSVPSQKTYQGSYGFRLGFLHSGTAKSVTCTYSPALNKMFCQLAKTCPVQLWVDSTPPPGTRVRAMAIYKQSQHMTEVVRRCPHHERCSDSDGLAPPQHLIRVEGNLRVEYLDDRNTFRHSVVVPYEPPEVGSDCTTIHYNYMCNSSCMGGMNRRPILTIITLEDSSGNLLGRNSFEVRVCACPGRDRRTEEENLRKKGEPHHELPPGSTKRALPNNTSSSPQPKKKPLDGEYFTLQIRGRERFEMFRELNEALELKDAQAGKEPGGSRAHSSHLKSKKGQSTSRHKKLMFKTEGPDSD

[7] = inducers of IRF3 signaling, differentiated THP-1 – cell-based, PMA-stimulated THP-1, luminescence (AID 1053176); conditions: PMA-differentiated THP-1, IRF3 reporter luminescence; stronger effect = higher value
[8] = MELAS cybrid and Rieske KO viability enhancers – cell-based, MELAS cybrids, Rieske KO mouse fibroblasts, CellTiter-Glo, primary screen (AID 1508586;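 active = mean z-score across replicates of 1.96 or higher in either the MELAS or the Rieske mutant cell line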;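 note: z relative to plate mean and SD of compound and empty wells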); conditions: low glucose
[9] = MELAS cybrid survival, CellTiter-Glo 48 h, stronger effect = higher value
[10] = Rieske KO mouse fibroblast survival, CellTiter-Glo 72 h

Structure (SMILES) | parasite load remaining [1] | viability [1] [%] | liver cell % of control [2] | parasite % of control [2] | percent of negative control (+Dex) [3] | z-score [3] | z-score [4] | z-score [5] | EGFP object count [6] | EGFP/DsRed ratio [6] | fraction signal [7] | z-score [8, 9] | z-score [8, 10]
Nc1nccc(-c2c(-c3ccc(F)cc3)ncn2C2CCNCC2)n1 | 50.2% (inactive) | 61.1 | 79.4% and 93.7% | 77.2% (inactive) and 61.2% (inactive) | 136% (inactive) and 118% (inactive) | 1.59 and 1.56 | -0.995 (inactive) and 0.19 (inactive) | 15.2 (active) and 4.36 (inactive) | 12.5 and 3 | 0.0782 (inactive) and 0.0295 (inactive) | 0.0105 (inactive) and -0.008 (inactive) | -0.885 (inactive) and -0.815 (inactive) | 0.00861 and -0.488
COc1cc2c(cc1Nc1nc(Nc3cccc(F)c3C(N)=O)c3cc[nH]c3n1)N(C(=O)CN1CCN(C(C)C)CC1)CC2 | – | – | 73.3% | 300% (inactive) | 95.5% (inactive) | -0.34 | 0.095 (inactive) | -0.476 (inactive) | 4.5 | 0.201 (inactive) | 0.004 (inactive) | -0.91 (inactive) | -0.402
COc1ccc(CNC(=O)c2ccc(-c3cc(-c4nnc(C)o4)ccc3C)cc2)cc1 | – | – | 172% | 67.1% (inactive) | 102% (inactive) | 0.42 | 1.23 (inactive) | -0.363 (inactive) | 3 | 0.129 (inactive) | -0.008 (inactive) | -0.23 (inactive) | -0.248
CCS(=O)(=O)c1ccc(OC)c(Nc2ncc(-c3ccccc3Cl)o2)c1 | – | – | 160% | 36.8% (inactive) | 74.5% (inactive) | -0.91 | -0.335 (inactive) | -0.503 (inactive) | 4.5 | 0.0626 (inactive) | 0.0065 (inactive) | 1.39 (inactive) | -0.145
COc1cc2ncnc(Nc3ccc(C)c(O)c3)c2cc1OC | – | – | 56.5% | 110% (inactive) | 65.5% (inactive) | -2.25 | 0.58 (inactive) | 2.59 (inactive) | 6 | 0.129 (inactive) | 0.0075 (inactive) | 1.32 (inactive) | -0.31
CC(C)c1ccc2c(N=Nc3ccc(S(N)(=O)=O)cc3)c(O)[nH]c2c1 | – | – | 93.4% | 160% (inactive) | 94% (inactive) | 0.03 | 0.635 (inactive) | -0.919 (inactive) | 4 | 0.177 (inactive) | -0.0065 (inactive) | -0.58 (inactive) | -0.254
O=C(Nc1n[nH]c2nc(-c3ccco3)ccc12)C1CC1 | – | – | 201% | 24% (inactive) | 104% (inactive) | -0.105 | -0.7 (inactive) | 0.373 (inactive) | 2 | 0.0203 (inactive) | -0.008 (inactive) | -0.235 (inactive) | -0.343
CN(c1ccc(NC(=O)NCCN2CCOCC2)cc1)c1ccnc(Nc2ccc(CS(C)(=O)=O)cc2)n1 | – | – | 99.9% | 114% (inactive) | 94% (inactive) | -0.155 | 0.89 (inactive) | 2.96 (inactive) | 3 | 0.184 (inactive) | -0.0035 (inactive) | -0.011 (inactive) | -0.139
CC(=O)Nc1cccc(C#Cc2cncnc2Nc2ccc(OCc3cccc(F)c3)c(Cl)c2)c1 | – | – | 111% | 108% (inactive) | 89.5% (inactive) | -0.925 | 0.045 (inactive) | -0.803 (inactive) | 3.5 | 0.169 (inactive) | 0.0085 (inactive) | -0.744 (inactive) | 0.00771
NC(=O)c1ccc2c(-c3ccnc(NCCCO)n3)c(-c3ccc(F)cc3)nn2c1 | – | – | 85.3% | 58.4% (inactive) | 106% (inactive) | 0.705 | -0.18 (inactive) | 0.119 (inactive) | 4 | 0.0827 (inactive) | 0.003 (inactive) | -0.11 (inactive) | -0.24
Cc1cc(O)cc(C)c1/C=C/c1cncc(C(=O)N(C)C)c1 | – | – | 97.7% | 96.9% (inactive) | 106% (inactive) | 0.005 | 0.18 (inactive) | 0.003 (inactive) | 4.5 | 0.177 (inactive) | 0.0095 (inactive) | -0.281 (inactive) | -0.0339
COc1ccc(-c2ccncc2)cc1C(N)=O | – | – | 85.3% | 135% (inactive) | 90% (inactive) | -0.52 | 0.46 (inactive) | 0.337 (inactive) | 4 | 0.12 (inactive) | -0.004 (inactive) | -0.169 (inactive) | -0.232
CCn1c(-c2nonc2N)nc2cncc(C(=O)N3CC[C@H](N)C3)c21 | – | – | 108% | 146% (inactive) | 76.5% (inactive) | -2.08 | -0.435 (inactive) | 1.55 (inactive) | 4 | 0.0807 (inactive) | -0.0035 (inactive) | -0.752 (inactive) | -0.175
